JMJD2A Tudor: qHTS Assay for Inhibitors of JMJD2A-Tudor Domain; Lysine-specific demethylase 4A (Homo sapiens), O75164; AlphaScreen JMJD2A-Tudor / H3K4me3 peptide binding; 390,000 compounds, 4.4% hits; Potency, µM (doses to about 114 µM), for the others: at the highest dose activity change, negative = inhibition, most hits filed as inhibitors; further: on the % scale 0 is the no-effect control and ±100 the full control effect; nearly all actives have a fitted effect of over 50% in size
VDR inh: Inhibitors of the vitamin D receptor (VDR): qHTS | Vitamin D3 receptor (Homo sapiens), P11473 | VDR-SRC2-3 peptide fluorescence polarization, 2 h | Potency, µM, inactives show max response, negative = inhibition, usual class: inhibitors | 400,000 compounds, 0.93% hits; further: on the % scale 0 is the no-effect control and ±100 the full control effect
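The screen uses fluorescence polarization to detect compounds that interfere with recruitment of the SRC2-3 coactivator peptide to VDR; plates are read after 2 h at room temperature.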
BAZ2B inh: qHTS Assay for Inhibitors of BAZ2B; Bromodomain adjacent to zinc finger domain protein 2B (Homo sapiens), Q9UIF8; AlphaScreen BAZ2B-H3K14Ac peptide displacement; Potency, µM (top dose mostly 114 µM), for the others: at the top dose activity change, negative = inhibition, hits mostly inhibitors; 360,000 compounds, 4.4% hits; AID 504333, 2011; further: on the % scale 0 is the no-effect control and ±100 the full control effect; nearly all actives have a fitted effect of over 60% in size
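AlphaScreen luminescence quantifies BAZ2B engagement of H3K14Ac peptide; the protein and biotinylated peptide are both at 50 nM final, buffer PBS pH 7.4 with 0.01% Tween-20, all steps at room temperature.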
G9a block: qHTS Assay for Inhibitors of Histone Lysine Methyltransferase G9a. Histone-lysine N-methyltransferase EHMT2 (Homo sapiens), Q96KQ7. G9a H3K9 monomethylation, AlphaScreen, 2 h. Potency, µM (highest dose often 102 µM), for inactives: at the highest dose activity, negative = inhibition, usual class: inhibitors. 350,000 compounds, 8.8% hits; further: on the % scale 0 is the no-effect control and ±100 the full control effect; nearly all actives have a fitted effect of over 75% in size
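Readings reflect AlphaScreen signal from monomethyl-H3K9 antibody detection. HMT at 20 nM; substrate b-H3K9 500 nM; cofactor SAM 20 uM; 2 h RT reaction; compounds tested as titrations in qHTS with 15 min preincubation.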
PLK1 PBD inh: qHTS for Inhibitors of PLK1-PDB (polo-like kinase 1 - polo-box domain): Primary Screen; Serine/threonine-protein kinase PLK1 (Homo sapiens), P53350; Plk1 PBD binding of FITC phosphopeptide, fluorescence polarization; Potency, µM, inactives show max response, negative = inhibition, hits mostly inhibitors; 360,000 compounds, 2.8% hits; AID 720504, 2013; further: series mostly up to about 57 µM; on the % scale 0 is the no-effect control and ±100 the full control effect; nearly all actives have a fitted effect of over 65% in size
HP1b chromo inh: HTS for Inhibitors of HP1-beta Chromodomain Interactions with Methylated Histone Tails | Chromobox protein homolog 1 (Homo sapiens), P83916 | AlphaScreen HP1-beta / biotin-H3K9me3 peptide binding | Potency, µM (series often up to 114 µM), for inactives: at the highest dose activity change, negative = inhibition, hits mostly inhibitors | 390,000 compounds, 0.56% hits; further: nearly all actives have a fitted effect of over 70% in size
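HP1-beta protein (50 nM final) preincubated 30 min at room temperature with biotinylated H3(1-18)K9me3 peptide (50 nM) in PBS pH 7.4, 0.01% Tween-20, then compound added for 30 min. AlphaScreen streptavidin donor/nickel chelate acceptor beads (10 ug/mL final), 30 min dark, luminescence read.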
* hit, by the source's call; ? = inconclusive; / = not tested or not shown; [ ] = dose if it differs, or a comment. This is a sample that favours compounds with a hit; in the whole collection about 11% have one here. The call rests on the fitted dose curve; in most records, active means well fitted curve in the direction sought with a large enough effect; inconclusive means small, poorly fitted or top-dose-only effect, or another doubt; inactive means no such curve, though single readings can be large; an effect the other way counts as inactive or inconclusive. Potency means the concentration at half of the fitted maximal effect.

SMILES	JMJD2A Tudor	VDR inh	BAZ2B inh	G9a block	PLK1 PBD inh	HP1b chromo inh
Cc1ccc2nc(-c3cccc(NS(C)(=O)=O)c3)cc(-c3ccccc3)c2c1	?	-6%	1%	24%	0%	11%
COc1ccc(/C=C2\SC(=S)N(N3CCOCC3)C2=O)c(OC)c1	?	-14%	24%	46%[59 µM]	-1%	?
Cc1c(Cc2ccccc2)sc(/N=C/c2c(O)ccc3ccccc23)c1C(N)=O	?	-26%	?	3.2µM*	?	?
COc1ccc(C(C)C)cc1S(=O)(=O)NC1CCCC1	-18%	-15%	-11%	8%[12.7 µM]	-7%	27%
COc1ccc(C)cc1Nc1n[n+](-c2ccccc2)c(-c2ccc(C(=O)O)cc2)s1	35µM*	-19%	40µM*	10µM*	-25%	-8%
CC1CN(C(=O)CSc2nnc3c(Cl)cc(Cl)cn23)CC(C)O1 (stereo not drawn)	-2%	-4%	-3%	79µM*	-7%	35%
CC(C)Oc1ccc(CNCC2(O)CCOC(C)(C)C2)cc1 (stereo not drawn)	2.2µM*	-26%	?	8.9µM*	30µM*	?
N#Cc1c(N)sc(=S)c2c1CCN(Cc1ccccc1)C2	/	/	79µM*	?	/	/
COc1cc(OC)c2c(-c3ccccc3)cc(=O)oc2c1C(CC(=O)N1CCOCC1)c1ccc2c(c1)OCO2 (stereo not drawn)	?	-8%	-29%	5%[59 µM]	2%	1%
C=CCCCCCCCCCCCc1ccco1	/	25µM*	/	/	/	/
CCc1ccccc1OCCCCN1CCCCC1	1.8µM*	-1%	?	40µM*	1%	?
CC1CCN(CCOc2ccc(Cl)c(Cl)c2)CC1	10µM*	10%	-29%	?	-9%	?
CCNC(=O)c1sc(=S)n(CC)c1N	-17%	-9%	?	13µM*	27µM*	-31%
O=C(NCC[C@H]1CC[C@@H](NC(=O)C2CCOCC2)[C@@H](CO)O1)Nc1ccc(Cl)cc1	/	/	/	/	1%	/
CCC1CCCCN1CCCNC(=O)c1ccc2c(c1)N(Cc1ccc(Cl)cc1)C(=O)c1ccccc1S2(=O)=O (stereo not drawn)	-26%	-11%	-39%	?	/	8%
CC1=C(C#N)C(c2ccccc2)C2=C(N1)c1ccccc1C2=O (stereo not drawn)	22µM*	5%	32µM*	45µM*	?	?
S=C(NCCCc1cnc[nH]1)NCCCN(Cc1ccc(Cl)cc1)c1ccc(-c2ccccc2)cn1	50µM*	3%	/	/	/	?
COc1ccc2sc(N(CCCN(C)C)C(=O)c3ccc(C(=O)c4ccccc4)cc3)nc2c1	50µM*	1%	?	45µM*	-13%	-31%
CCCC(=O)Nc1nnc(S(=O)(=O)N(C)Cc2ccc(Cl)cc2)s1	-9%	-4%	-15%	-4%[59 µM]	/	18%
CCOC(=O)C1(C)CCCN(C(=O)c2cccc3ccccc23)C1 (stereo not drawn)	/	/	/	/	-10%	/
COc1ccc(NS(=O)(=O)c2ccc(C)c(NC(=O)c3ccc(C)c(S(=O)(=O)N4CCOCC4)c3)c2)cc1	-19%	-6%	-5%	-7%[59 µM]	-9%	5%
O=C1C=C(Nc2ccccc2)C(=O)c2ccccc21	?	4%	7.9µM*	14µM*	1%	?
CCN(CC)CCn1c(NCc2nc3ccccc3n2Cc2ccccc2)nc2ccccc21	?	0%	?	?	2%	6%
Cc1ccc(C(=O)N/C(=C/c2ccccc2F)C(=O)NCCCn2ccnc2)cc1	-14%	-9%	-33%	9%	27µM*	5%
CN(C(=O)c1ccc(S(=O)(=O)c2cccc(Cl)c2)c([N+](=O)[O-])c1)C1CCCCC1	?	-12%	-36%	32µM*	-3%	-8%
SMILES	JMJD2A Tudor	VDR inh	BAZ2B inh	G9a block	PLK1 PBD inh	HP1b chromo inh
CC(=O)Nc1nc2ccccc2n1CCOc1ccccc1	-16%	-12%	-12%	-4%[59 µM]	1%	25%
O=Cc1ccc(O)c2ncccc12	2.8µM*	3%	1.3µM*	?	-10%	81%
COc1ccc(CNc2oc(COc3ccc(Cl)cc3)nc2C#N)cc1	?	12%	?	?	-4%	?
CCOC(=O)N1CCN(C(=S)Nc2cc(S(=O)(=O)N3CCOCC3)ccc2Cl)CC1	-31%	100%	-12%	?	-20%	20%
CCS(=O)(=O)N1CC(=O)N(c2cccc(Cl)c2C)C(C)(C(=O)NC2CCCCC2)C1 (stereo not drawn)	-6%	15%	3%	5%[59 µM]	/	15%
Cc1ccc(C(=O)NC(=S)NNC(=O)CCN2CCOCC2)cc1	-19%	-13%	56µM*	8.9µM*	-18%	52%
Cc1ccn2c(=O)c(NC(=O)c3cccs3)c(C)nc2c1	-10%	6%	0%	3%	-9%	35%
CCCc1cc(C(=O)Cc2ccc(F)cc2)c(O)cc1O	-21%[11.4 µM]	-14%	9%	-12%[12.7 µM]	-6%	88%
Cc1ccc(S(=O)(=O)N2CCN(C(=O)C(C)Cn3nc(C)c(C)c3C)CC2)cc1C (stereo not drawn)	-3%	6%	0%	50µM*	0%	21%
COc1ccc(OCC(O)CN(CCO)CC(O)Cn2ccc3ccccc32)cc1 (stereo not drawn)	-22%	24%	-4%	10%[59 µM]	-10%	21%
CCOC(=O)CCCCCC(=O)Nc1ccc2c(c1)C(=O)N([C@H](C)CO)C[C@H](C)[C@@H](CN(C)S(C)(=O)=O)OCCCC[C@@H](C)O2	/	/	/	/	-18%	/
COc1ccccc1CNCCS(=O)(=O)NN1CCOCC1	-1%	-16%	/	/	11µM*	45%
CN(C)c1ccc(CNC(=O)C2CCN(c3nc4ccccc4[nH]3)CC2)cc1	?	10%	?	16µM*	/	-4%[57 µM]
